Measurements taken from paper PMC8384837, “Expanding the binding specificity for RNA recognition by a PUF domain”.

The sequences below were run against PUM1 PUF domain R1-RRS (Homo sapiens, UniProt Q14671 828-1176, S863R;Q867S) (assay: yeast three-hybrid, YBZ-1, SC-Leu-His + 0.5 mM 3-AT, 4 days). Details: tags: N-Gal4 AD-HA kept; label: inside an RPR1-promoter hybrid RNA with tandem MS2 sites; ssRNA.
Sequence of PUM1 PUF domain R1-RRS (Q14671 828-1176 S863R/Q867S): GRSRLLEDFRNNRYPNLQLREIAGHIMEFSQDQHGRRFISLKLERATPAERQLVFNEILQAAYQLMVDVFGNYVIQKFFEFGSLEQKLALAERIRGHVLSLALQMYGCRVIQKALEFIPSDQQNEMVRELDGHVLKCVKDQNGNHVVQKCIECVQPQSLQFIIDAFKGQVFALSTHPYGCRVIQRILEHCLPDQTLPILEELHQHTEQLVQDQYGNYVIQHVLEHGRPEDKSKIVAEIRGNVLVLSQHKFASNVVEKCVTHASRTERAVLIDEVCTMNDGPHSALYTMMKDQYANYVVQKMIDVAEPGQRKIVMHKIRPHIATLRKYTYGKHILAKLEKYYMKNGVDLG
Outline: (§1)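 A centromeric plasmid in strain YBZ-1 co-expressed Pumilio-1 PUF domain libraries, randomized at the three base-contacting residues of each repeat, with matching RNA elements; the strain carries a LexA–MS2 coat fusion and a HIS3 reporter. After four days on SC-Leu (input) or SC-Leu-His + 0.5 mM 3-AT (selection), the repeat regions were PCR-amplified and Illumina-sequenced. The interaction score is the log change in variant frequency from input to selection, using log2 and a pseudocount of 1 where absent.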
With “GGCUAGAACUAGUGGAUCCCCCGGCGCCCGGCGGCUCGAGCCCGGGUAAGUGUAAAUCGUCUGCAUGCCGCCGGGCGCCAUGCCUGCAGGUCGACUCUAGAAAACAUG” the binding signal was 5.02 log2 enrichment (interaction score). For “GGCUAGAACUAGUGGAUCCCCCGGCGCCCGGCGGCUCGAGCCCGGGUAAGUGUAAAUGGUCUGCAUGCCGCCGGGCGCCAUGCCUGCAGGUCGACUCUAGAAAACAUG”, the binding signal was 2.51 log2 enrichment (interaction score). For “GGCUAGAACUAGUGGAUCCCCCGGCGCCCGGCGGCUCGAGCCCGGGUAAGUGUAAAUUGUCUGCAUGCCGCCGGGCGCCAUGCCUGCAGGUCGACUCUAGAAAACAUG”, the binding signal was 3.16 log2 enrichment (interaction score).

Each sequence was assayed against PUM1 PUF domain R4-CMV (Homo sapiens, UniProt Q14671 828-1176, N971C;H972M;Q975V) in the same assay as above. Details: tags: N-Gal4 AD-HA kept; label: inside an RPR1-promoter hybrid RNA with tandem MS2 sites; ssRNA.
Sequence of PUM1 PUF domain R4-CMV (Q14671 828-1176 N971C/H972M/Q975V): as the sequence (Q14671 828-1176 S863R/Q867S) above, with R36S, S40Q, N144C, H145M, Q148V counted along it
Outline: as §1
With “GGCUAGAACUAGUGGAUCCCCCGGCGCCCGGCGGCUCGAGCCCGGGUAAGUGUACAUAGUCUGCAUGCCGCCGGGCGCCAUGCCUGCAGGUCGACUCUAGAAAACAUG” the binding signal was 1.08 log2 enrichment (interaction score). For “GGCUAGAACUAGUGGAUCCCCCGGCGCCCGGCGGCUCGAGCCCGGGUAAGUGUAAAUAGUCUGCAUGCCGCCGGGCGCCAUGCCUGCAGGUCGACUCUAGAAAACAUG”, the binding signal was 2.52 log2 enrichment (interaction score). In the case of “GGCUAGAACUAGUGGAUCCCCCGGCGCCCGGCGGCUCGAGCCCGGGUAAGUGUAUAUAGUCUGCAUGCCGCCGGGCGCCAUGCCUGCAGGUCGACUCUAGAAAACAUG”, the binding signal is reported as 3.68 log2 enrichment (interaction score).
